# PubChem BioAssay AID1835 (Johns Hopkins Ion Channel Center, 2009)
# Screen size: about 2,400 compounds; about 750 (31%) were called active.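 The calls were made as follows: active = median signal gain over dofetilide-blocked control wells reaching their mean plus 3 SD, so readout 1 at least 0; inactive = the rest.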 The list shows a part of the results. Where a SMILES comes first, the peptide text is derived from it. The star is where a group is joined. Cbz = O=C(OCc1ccccc1)*
# Biological target: Voltage-gated inwardly rectifying potassium channel KCNH2 (Homo sapiens) (UniProt Q12809)
# Assay: modulators restoring hERG flux under dofetilide – cell-based, thallium flux, duplicate retest, dofetilide IC70, confirmation (AID 1835)
# Conditions: hERG cell line, FluxOR thallium flux, dofetilide-blocked; at 10 µM; hits give high values
# Sequence of Voltage-gated inwardly rectifying potassium channel KCNH2 (Homo sapiens) (Q12809 whole entry, looked up): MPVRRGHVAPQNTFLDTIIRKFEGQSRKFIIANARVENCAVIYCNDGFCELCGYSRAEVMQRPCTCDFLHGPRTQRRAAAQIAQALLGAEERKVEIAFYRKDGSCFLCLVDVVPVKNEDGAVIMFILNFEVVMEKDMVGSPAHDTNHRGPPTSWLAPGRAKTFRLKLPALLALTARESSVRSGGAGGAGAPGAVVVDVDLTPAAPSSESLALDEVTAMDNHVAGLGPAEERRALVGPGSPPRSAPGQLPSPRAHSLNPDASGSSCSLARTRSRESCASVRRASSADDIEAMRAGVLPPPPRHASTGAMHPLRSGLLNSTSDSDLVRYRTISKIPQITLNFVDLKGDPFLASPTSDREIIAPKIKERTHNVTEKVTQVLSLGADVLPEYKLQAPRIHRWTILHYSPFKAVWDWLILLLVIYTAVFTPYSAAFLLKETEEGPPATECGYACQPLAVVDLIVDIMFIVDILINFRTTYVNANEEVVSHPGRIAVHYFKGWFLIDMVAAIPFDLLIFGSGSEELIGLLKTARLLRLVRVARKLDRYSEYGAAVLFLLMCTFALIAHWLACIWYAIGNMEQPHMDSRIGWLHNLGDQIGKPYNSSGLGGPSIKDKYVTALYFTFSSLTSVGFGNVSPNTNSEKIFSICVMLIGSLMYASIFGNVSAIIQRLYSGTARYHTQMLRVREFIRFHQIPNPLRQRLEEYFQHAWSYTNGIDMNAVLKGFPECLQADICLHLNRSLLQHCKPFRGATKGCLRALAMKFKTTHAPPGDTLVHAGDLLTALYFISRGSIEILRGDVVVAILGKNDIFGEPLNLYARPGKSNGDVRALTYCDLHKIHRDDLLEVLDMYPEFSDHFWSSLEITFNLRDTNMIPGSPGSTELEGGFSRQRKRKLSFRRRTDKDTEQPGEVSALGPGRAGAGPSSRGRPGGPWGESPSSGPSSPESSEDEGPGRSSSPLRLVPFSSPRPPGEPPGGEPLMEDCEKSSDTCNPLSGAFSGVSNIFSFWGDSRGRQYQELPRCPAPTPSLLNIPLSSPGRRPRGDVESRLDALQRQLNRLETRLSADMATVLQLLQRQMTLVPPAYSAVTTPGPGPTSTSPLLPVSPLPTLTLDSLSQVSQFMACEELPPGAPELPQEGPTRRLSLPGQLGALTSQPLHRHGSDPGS
row,Compound,"activity increase over dofetilide control, less the hit threshold"
1,Cc1[nH]c(=S)sc1Cc1ccc(Cl)c(Cl)c1,-12% (inactive)
2,S=C(NCc1ccco1)N1CCN(c2nc(-c3ccccc3)cs2)CC1,-13% (inactive)
3,Cc1cnc(C(=O)Nc2nccs2)cn1,-22% (inactive)
4,Cc1cc(=S)nc(-c2ccccn2)[nH]1,-7% (inactive)
5,CC(C)Oc1ccc(CNC(=O)C2CCN(C(=O)N3CCOc4ccccc43)CC2)cc1,-31% (inactive)
6,O=C1NC(=S)S/C1=C\c1ccc2ccccc2c1,28% (active)
7,Cc1ccc(-c2nnn(CC(=O)N(CC3CCCO3)C(C(=O)NC3CCCC3)c3ccc(O)cc3)n2)o1 (configuration not stated),-7% (inactive)
8,S=c1[nH]nc(CSc2nc3ccccc3s2)n1C1CCCCC1,5% (active)
9,Cc1sc2nc(C(C)C)nc(SCC(=O)NCc3ccco3)c2c1C,16% (active)
10,Cc1[nH]n(-c2ccc(Cl)cc2)c(=O)c1/C=N/c1nnc(-c2ccccc2)s1,106% (active)
11,CCc1ccc(C(=O)CSc2nc3ccccc3c(=O)[nH]2)cc1,-16% (inactive)
12,CCC(C)C(NC(=O)C(C)NC(=O)CNC(=O)CNC(=O)OCc1ccccc1)C(=O)OC (configuration not stated) (Cbz-GGAI-OMe; configuration not given here),-22% (inactive)
13,CSc1nc(-c2ccco2)cc(C(F)(F)F)c1C#N,-17% (inactive)
14,CCC(C)n1c(=S)[nH]c2ccccc2c1=O (configuration not stated),14% (active)
15,COc1ccc(N2CCN(S(=O)(=O)c3ccc(Br)s3)CC2)cc1,-14% (inactive)
16,COc1ccc(-n2c(SCC#N)nnc2-c2cccnc2)cc1,-26% (inactive)
17,Cc1c(C(=O)NC(=S)NCc2cccnc2)oc2ccccc12,-7% (inactive)
18,COc1ccc(-c2cnn(C3CCS(=O)(=O)C3)c2N)cc1 (configuration not stated),-23% (inactive)
19,CC(C)OC(=O)C1CC(C)(O)C(=O)C(C(=O)OC(C)C)C1c1ccc([N+](=O)[O-])cc1 (configuration not stated),-22% (inactive)
20,CC(/C=C1\SC(=S)N(NS(=O)(=O)c2ccccc2)C1=O)=C\c1ccccc1,15% (active)
21,O=C(COC(=O)C1C2CC3OC(=O)C1C3C2)Nc1ccc(Cl)cc1 (configuration not stated),-17% (inactive)
22,CC(=O)Nc1nc2c(F)cccc2s1,-15% (inactive)
23,O=C(CN1C(=O)COc2ccccc21)NNC(=O)Nc1ccccc1F,-22% (inactive)
24,C=CCN(CC=C)C(=S)NC(=O)c1ccc(-c2ccccc2)cc1,-2% (inactive)
25,CC1(OC(=O)C2CCCC2)C(=O)C=C2C=C(c3ccc(C#N)cc3)OC=C2C1=O (configuration not stated),-18% (inactive)
26,CC(C)COn1c(=S)[nH]c2ccccc2c1=O,18% (active)
27,CCCn1c(=S)[nH]c2ccc(C(F)(F)F)cc21,-3% (inactive)
